Common to all, as to type: functional
The test system of experiment [1] is Plasmodium falciparum. The experiment in a line: GSK_TCMDC: Inhibition of Plasmodium falciparum 3D7 in whole red blood cells, using parasite LDH activity as an index of growth. Test compounds present at 2uM.
In experiment [2] the test system is Plasmodium falciparum. Nature of the experiment: GSK_TCMDC: Inhibition of Plasmodium falciparum Dd2 in whole red blood cells, using parasite LDH activity as an index of growth. Test compounds present at 2uM.
For experiment [3], the system named is HepG2. Nature of the experiment: GSK_TCMDC: Percent inhibition of human HepG2 cell line. Test compounds present at 10uM.

Structures are written as SMILES.

By Inhibition is commonly meant the drop in the measured response relative to a control, in per cent. A higher Inhibition goes with a response far below the control. With `C=CCn1c(=N)n(CC(O)c2ccc(Cl)c(Cl)c2)c2ccccc21.Cl` (stereo not drawn), the Inhibition is listed as 91% in experiment [1], 80% in experiment [2] and 15% in experiment [3].

As to `CCCc1cc(C)ccc1OCCCON1C(NC(=O)OCC)=NC(NC(=O)OCC)=NC1(C)C`, the Inhibition in experiment [1] is on record as 95%; in experiment [2], 97%; in experiment [3], 62%.

Take `O=C(Nc1ccc(CN2CCOCC2)cc1)c1ccc(-c2cc(Cl)ccc2Cl)o1`: the Inhibition in experiment [1] turned out to be 100%; in experiment [2] it was 13%; in experiment [3], 5%.

Consider `Cc1cccc2nc(-c3ccc(-c4cccc(CNCCNC(=O)c5ccnn5C)c4)s3)[nH]c12.O=C(O)C(F)(F)F`, for which the results for the Inhibition in experiment [1], in experiment [2] and in experiment [3] were 100%, 87% and 17%, respectively.

For the molecule `CCC(C)CN1CCN(c2ccc(NC(=O)c3cccs3)cc2)CC1C.O=C(O)C(F)(F)F` (stereo not drawn), the Inhibition in experiment [1] was found to be 94%; in experiment [2], 94%; in experiment [3], 0%.

In the case of `CCN(CC)CCCNC(=O)/C(=C/C=C/c1cc2cc(Cl)c(Cl)cc2[nH]1)OC.Cl`, the Inhibition in experiment [1] was 84%; in experiment [2], 21%; in experiment [3] it was 38%.

Consider `O=C(c1cccc(Cl)c1)N1CCN(c2ccc([N+](=O)[O-])c(NC3CC3)c2)CC1`, for which the Inhibition in experiment [1] turned out to be 100%; in experiment [2] it was 79%; in experiment [3], 11%.

On to `Cc1c(C(=O)C2CC2CN2CCC(N3CCCCC3)CC2)sc2ccccc12` (stereo not drawn), for which the Inhibition is recorded as 94% in experiment [1], 19% in experiment [2] and 35% in experiment [3].

As for `CN(C(=O)C(C)(C)Oc1ccc(Cl)cc1)C1CCN(CCCCCNC(=O)/C=C/c2ccc(Cl)c(Cl)c2)CC1`, the Inhibition in experiment [1] came out at 96%; in experiment [2], 26%; in experiment [3] it was 86%.

Regarding `COc1ccccc1-c1ccc(CNC(=O)C(CN2CCN(C)CC2)c2ccccc2)cc1` (stereo not drawn), the Inhibition is reported as 90% in experiment [1], 4% in experiment [2] and 3% in experiment [3].

On to `Cn1nccc1C(=O)NCCNCc1ccc(-c2cccc(-c3nc4ccccc4[nH]3)c2)cc1.O=C(O)C(F)(F)F`, for which the results for the Inhibition in experiment [1], in experiment [2] and in experiment [3] were 100%, 87% and 35%, respectively.

Turning to `COc1ccc(NC(=O)Nc2cccc(-c3cccc(-c4nc5cc(F)ccc5[nH]4)c3)c2)cc1`, the Inhibition is 99% in experiment [1], 39% in experiment [2] and 59% in experiment [3].

As for `CC(=O)c1cc(N2CCCC2)ccc1N`, the Inhibition in experiment [1] is given as 97%; in experiment [2] it was 97%; in experiment [3] it was 1%.

With `Nc1c2c(nc3ccc(Oc4ccc(Cl)cc4)cc13)CCCC2`, the figures for the Inhibition in experiment [1], in experiment [2] and in experiment [3] were 100%, 65% and 42%, respectively.

As for `COc1cc2nc(NCC3CCCCC3)nc(NCc3ccccc3)c2cc1OC`, the Inhibition in experiment [1] came out at 100%; in experiment [2] it was 100%; in experiment [3], 18%.

Take `O=C(Nc1ccccc1)Nc1cccc(-c2cc(CNCCc3ccccc3)sc2-c2ccncc2)c1`: the results for the Inhibition in experiment [1], in experiment [2] and in experiment [3] were 100%, 84% and 14%, respectively.

In the case of `CC(C)Cn1c(N)cc(=O)n(C)c1=O`, the Inhibition stood at 100% in experiment [1], 0% in experiment [2] and 3% in experiment [3].

Take `Cc1nc2c(-n3cc(Cn4ccnc4)c4ccccc43)ncnc2n1-c1ccc(Cl)cc1Cl`: the Inhibition in experiment [1] came to 89%; in experiment [2] it was 29%; in experiment [3] it was 16%.

`COC(=O)CCCOc1cc(Cc2cnc(N)nc2N)cc(OC)c1OC`: the Inhibition in experiment [1] was found to be 95%; in experiment [2], 0%; in experiment [3], 12%.

For `Cc1n[nH]c2cc(Nc3nccc(Nc4ccc(Oc5ccccc5)cc4)n3)ccc12.Cl`, the figures for the Inhibition in experiment [1], in experiment [2] and in experiment [3] were 100%, 98% and 8%, respectively.

In the case of `COc1ccc(C(=O)Nc2ccc(Cl)cc2C(=O)Nc2ccncc2)cc1`, the results for the Inhibition in experiment [1], in experiment [2] and in experiment [3] were 91%, 29% and 7%, respectively.

Regarding `CCCCCn1c(Sc2ccc(C#N)c([N+](=O)[O-])c2)nnc1-c1ccc(OC)cc1`, the Inhibition was determined as 88% in experiment [1], 44% in experiment [2] and 8% in experiment [3].

In the case of `Cc1ccc(N2C(=O)C3C(C2=O)C2(c4ccccc4)C(=O)C3(c3ccccc3)C(c3ccccc3)=C2c2ccccc2)cc1` (stereo not drawn), the Inhibition came to 92% in experiment [1], 96% in experiment [2] and 17% in experiment [3].

Turning to `Cc1nc(N)nc(N)c1CCCOc1ccccc1Br`, the Inhibition in experiment [1] is 97%; in experiment [2] it was 5%; in experiment [3] it was 53%.

In the case of `Cc1ccnc(NC(c2ccc(Cl)c([N+](=O)[O-])c2)c2ccc3cccnc3c2O)c1` (stereo not drawn), the Inhibition in experiment [1] was 89%; in experiment [2], 57%; in experiment [3], 47%.

For the molecule `COc1ccc(CC(=O)Nc2ccc(-c3cccc(-c4nc5cccc(C)c5[nH]4)c3)cc2)cc1O`, the Inhibition came to 96% in experiment [1], 30% in experiment [2] and 6% in experiment [3].

`Cl.c1ccc2c(Nc3ccc(Cc4ccc(Nc5c6ccccc6nc6ccccc56)cc4)cc3)c3ccccc3nc2c1`: the Inhibition was 100% in experiment [1], 100% in experiment [2] and 93% in experiment [3].

`OCCN1CCN(c2ccc(Nc3ccnc4cc5ccccc5cc34)cc2)CC1`: the Inhibition in experiment [1] is recorded as 100%; in experiment [2] it was 100%; in experiment [3], 98%.

For the molecule `Cc1ccccc1N1CCN(c2ncc(C(=O)NC3CC3)cc2Cl)CC1.O=C(O)C(F)(F)F`, the figures for the Inhibition in experiment [1], in experiment [2] and in experiment [3] were 91%, 96% and 23%, respectively.

In the case of `O=C(Nc1cccc(-c2csc(-c3ccccc3)n2)c1)c1cccs1`, the Inhibition in experiment [1] is 89%; in experiment [2], 71%; in experiment [3] it was 0%.

In the case of `O=[N+]([O-])c1cc2c(cc1C=NNc1nc(=Nc3ccccc3)[nH]c(=Nc3ccccc3)[nH]1)OCO2`, the Inhibition in experiment [1] amounted to 98%; in experiment [2] it was 46%; in experiment [3], 0%.

Take `COc1ccc2nccc([C@@H](O)CN3CCC(NC(=O)Cn4nc(-c5ccc(C(F)(F)F)cc5)ccc4=O)CC3)c2c1`: the Inhibition in experiment [1] came out at 100%; in experiment [2], 90%; in experiment [3], 12%.

For the molecule `CCc1cc2c(Sc3nnc(N)s3)ncnc2s1`, the Inhibition in experiment [1] is recorded as 99%; in experiment [2], 65%; in experiment [3], 0%.

Consider `Cc1nc(C)c(-c2ccc(Cl)cc2Cl)c(O)c1Br`, for which the Inhibition in experiment [1] worked out at 87%; in experiment [2], 57%; in experiment [3], 3%.

On to `Cc1noc(C)c1-c1cccc(CNCc2ccc(-c3ccc(-c4nc5cc(C(F)(F)F)ccc5[nH]4)cc3)cc2)c1.O=C(O)C(F)(F)F`, for which the Inhibition was 100% in experiment [1], 97% in experiment [2] and 35% in experiment [3].

Turning to `O=[N+]([O-])c1ccc(N/C(=N\c2ccccc2Br)NC2CCCc3ccccc32)c(O)c1` (stereo not drawn), the Inhibition was 98% in experiment [1], 89% in experiment [2] and 0% in experiment [3].

With `N#Cc1ccc(C(=O)Nc2cccc(-c3ccc(CN4CCCC4)cc3)c2)cc1.O=C(O)C(F)(F)F`, the Inhibition in experiment [1] is 99%; in experiment [2], 0%; in experiment [3], 13%.

With `Clc1ccc(Nc2nc3nonc3nc2Nc2ccc(Cl)c(Cl)c2)cc1`, the Inhibition in experiment [1] came to 99%; in experiment [2] it was 92%; in experiment [3], 75%.

In the case of `Cc1ccc(C)c(CN2CCC(CNC(=O)c3cc4ccc5cccnc5c4[nH]3)CC2)c1`, the Inhibition in experiment [1] turned out to be 95%; in experiment [2], 10%; in experiment [3] it was 25%.

For the molecule `CC(C)(C)c1ccc(OCC(=O)NC2CCN(c3ccnc4cc(Cl)ccc34)C2)cc1.O=C(O)C(F)(F)F` (stereo not drawn), the Inhibition in experiment [1] is reported as 98%; in experiment [2], 100%; in experiment [3], 17%.

In the case of `CN(C)CCOc1ccc(NC(=O)Nc2ccnc3c(Br)cccc23)cc1Cl`, the Inhibition in experiment [1] is 97%; in experiment [2], 25%; in experiment [3], 10%.

For `O=C(NCc1cccc(Cl)c1)c1ccc(CNC2CCN(Cc3ccccc3)CC2)cc1.O=C(O)C(F)(F)F`, the values for the Inhibition in experiment [1], in experiment [2] and in experiment [3] were 100%, 50% and 13%, respectively.

With `Cc1cc(NCC(c2ccccc2)c2ccccc2)nc(NCC2CCCCC2)n1`, the Inhibition in experiment [1] turned out to be 100%; in experiment [2] it was 93%; in experiment [3], 12%.

For the molecule `CS(=O)(=O)NCCCNCc1cccc(-c2csc(-c3nc4ccccc4[nH]3)c2)c1.O=C(O)C(F)(F)F`, the Inhibition in experiment [1] is 95%; in experiment [2] it was 9%; in experiment [3] it was 23%.

On to `Nc1ccnc(N2CCC(CCOc3ccnc4cc(Cl)ccc34)CC2)c1.O=C(O)C(F)(F)F`, for which the Inhibition turned out to be 100% in experiment [1], 99% in experiment [2] and 34% in experiment [3].

As to `CC(C)(C)SC1SC(SC(C)(C)C)C(OC(=O)c2ccccc2)C(OC(=O)c2ccccc2)C1OC(=O)c1ccccc1` (stereo not drawn), the Inhibition came out at 95% in experiment [1], 45% in experiment [2] and 0% in experiment [3].

`Cc1cccc(C(=O)N2CCN(Cc3cccc(NC(=O)c4cccs4)c3)CC2)c1.O=C(O)C(F)(F)F`: the Inhibition in experiment [1] amounted to 95%; in experiment [2], 95%; in experiment [3] it was 5%.

For the molecule `COc1ccc(CCNc2nc(NCc3ccccc3)c3cc(OC)c(OC)cc3n2)cc1OC`, the Inhibition in experiment [1] stood at 100%; in experiment [2], 91%; in experiment [3] it was 46%.

As to `COc1ccc(-c2cnc3ccc(NCc4ccc(S(N)(=O)=O)cc4)nn23)cn1`, the Inhibition in experiment [1] was 98%; in experiment [2], 98%; in experiment [3], 16%.

`CC(C)(C)c1cc(C(=O)Nc2cccnc2)cc(C(=O)Nc2cccnc2)c1`: the Inhibition in experiment [1] is on record as 95%; in experiment [2] it was 35%; in experiment [3], 0%.

Take `Cc1ccc(-c2cc(C(=O)Nc3ccc(S(=O)(=O)N4CCOCC4)cc3)[nH]n2)c(O)c1C`: the Inhibition worked out at 91% in experiment [1], 45% in experiment [2] and 18% in experiment [3].

With `COc1ccc(CNCc2ccc(-c3cccc(-c4nc5ccccc5[nH]4)c3)cc2)cc1.O=C(O)C(F)(F)F`, the Inhibition in experiment [1] is recorded as 100%; in experiment [2] it was 85%; in experiment [3] it was 57%.

For `CC(C)N1CCC(N(Cc2ccc(-c3ccc(C(F)(F)F)cc3)cc2)C(=O)Cn2c(SCc3cccc(F)c3F)cc(=O)c3ccccc32)CC1.O=C(O)C(O)C(O)C(=O)O`, the Inhibition in experiment [1] is given as 100%; in experiment [2] it was 77%; in experiment [3], 52%.

For `O=C(Nc1ccc2c(c1)CCNCC2)Nc1ccc2ccccc2c1.O=C(O)C(F)(F)F`, the Inhibition is given as 84% in experiment [1], 23% in experiment [2] and 0% in experiment [3].

For the molecule `CC(=O)Nc1ccc(C(=O)Nc2cccc(-c3ccc(-c4nc5cc(C(F)(F)F)ccc5[nH]4)cc3)c2)cn1`, the Inhibition in experiment [1] came to 100%; in experiment [2] it was 100%; in experiment [3], 46%.

Turning to `CCCC[C@@H](C(=O)NCc1ccccc1C(F)(F)F)N1C(=O)CCC1C(=O)Nc1ccc([N+](=O)[O-])cc1` (stereo partly drawn), the Inhibition in experiment [1] is on record as 94%; in experiment [2], 2%; in experiment [3] it was 7%.

The values above are taken from ChEMBL document CHEMBL1157539, “Thousands of chemical starting points for antimalarial lead identification” (Nature, 2010).
